# ChEMBL document CHEMBL3988442, “University of Dundee, Small-Polar-MMV Screening Library” (2021)
# For some of these results: Potency and affinity values are given separately.
# Experiments:
# Design in all cases: scale not given: direction of the effect not stated beside the values
# [1] = target: Protein translocase subunit SecA (Escherichia coli (strain K12)) (UniProt P10408); experiment: Assay to Identify E. coli SecA ATPase Inhibitors; type: functional; details: 30 µM
# [2] = target: T1, Ubiquitin-activating enzyme e1, putative (Leishmania donovani (strain BPK282A1)) (UniProt E9BSI1); experiment: Leishmania donovani Ubiquitin Activating Enzyme (LdE1); type: functional; details: 30 µM
# T1 sequence (whole entry): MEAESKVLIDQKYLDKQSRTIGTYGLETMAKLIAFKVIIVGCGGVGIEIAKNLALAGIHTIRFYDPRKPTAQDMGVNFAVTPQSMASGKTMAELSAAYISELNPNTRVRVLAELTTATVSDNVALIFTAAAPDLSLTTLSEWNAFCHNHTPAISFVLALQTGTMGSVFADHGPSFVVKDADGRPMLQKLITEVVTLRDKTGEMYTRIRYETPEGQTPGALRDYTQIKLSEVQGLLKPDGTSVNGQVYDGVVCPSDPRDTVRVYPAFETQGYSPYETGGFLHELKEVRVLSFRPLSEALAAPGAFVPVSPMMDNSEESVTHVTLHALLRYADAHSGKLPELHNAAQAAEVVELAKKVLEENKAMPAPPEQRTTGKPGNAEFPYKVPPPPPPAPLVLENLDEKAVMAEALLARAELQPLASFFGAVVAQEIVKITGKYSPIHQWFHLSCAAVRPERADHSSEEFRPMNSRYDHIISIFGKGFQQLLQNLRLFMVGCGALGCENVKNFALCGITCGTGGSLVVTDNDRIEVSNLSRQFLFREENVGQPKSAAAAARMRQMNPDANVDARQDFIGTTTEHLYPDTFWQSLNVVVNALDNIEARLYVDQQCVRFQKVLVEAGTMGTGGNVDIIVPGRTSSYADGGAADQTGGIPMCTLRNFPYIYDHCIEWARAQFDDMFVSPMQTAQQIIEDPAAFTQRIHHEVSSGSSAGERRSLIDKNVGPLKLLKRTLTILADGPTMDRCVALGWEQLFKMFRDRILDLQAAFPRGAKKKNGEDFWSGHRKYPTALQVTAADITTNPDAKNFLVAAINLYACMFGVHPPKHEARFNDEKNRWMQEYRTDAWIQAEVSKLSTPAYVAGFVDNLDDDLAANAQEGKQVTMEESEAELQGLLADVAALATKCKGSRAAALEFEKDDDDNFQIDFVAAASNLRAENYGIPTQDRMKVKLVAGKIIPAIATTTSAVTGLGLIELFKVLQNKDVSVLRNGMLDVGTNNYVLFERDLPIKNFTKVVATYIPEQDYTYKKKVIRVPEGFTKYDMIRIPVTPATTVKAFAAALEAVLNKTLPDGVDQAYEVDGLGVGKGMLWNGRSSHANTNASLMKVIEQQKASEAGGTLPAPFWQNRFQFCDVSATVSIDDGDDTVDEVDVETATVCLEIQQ
# [3] = target: AMP-activated protein kinase, AMPK (Homo sapiens) (UniProt P54646+O43741+P54619+Q9UGJ0+Q9Y478+Q13131+Q9UGI9); experiment: AMP-dependent Kinase enzyme assay. An in vitro enzyme assay that detects ADP turnover that is directly proportional to AMPK activity. This uses naive AMPK that is activated during the assay with MK-8722; type: functional; details: 30 µM
# [4] = target: Sialic acid-binding Ig-like lectin 9 (Homo sapiens) (UniProt Q9Y336); experiment: Hs-Siglec9 ALPHAscreen SOP 20170721; details: 10 µM
# Sequence of Sialic acid-binding Ig-like lectin 9 (Homo sapiens) (Q9Y336 whole entry): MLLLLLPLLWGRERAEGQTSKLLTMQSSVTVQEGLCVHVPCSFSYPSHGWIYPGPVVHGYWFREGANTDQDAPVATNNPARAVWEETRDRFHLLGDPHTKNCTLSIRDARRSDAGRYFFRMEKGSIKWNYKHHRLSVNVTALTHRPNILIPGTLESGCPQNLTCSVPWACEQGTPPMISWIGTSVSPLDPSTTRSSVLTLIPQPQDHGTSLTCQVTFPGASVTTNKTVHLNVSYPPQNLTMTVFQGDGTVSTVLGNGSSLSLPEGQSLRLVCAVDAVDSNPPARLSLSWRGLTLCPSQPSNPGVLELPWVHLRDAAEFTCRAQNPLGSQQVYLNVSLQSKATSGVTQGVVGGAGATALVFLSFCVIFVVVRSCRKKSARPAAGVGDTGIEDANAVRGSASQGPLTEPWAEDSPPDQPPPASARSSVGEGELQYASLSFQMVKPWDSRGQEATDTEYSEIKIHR
# Trypanosoma cruzi = experiment: Trypanosoma cruzi phosphomannomutase and mannose-1-phosphate guanylyltransferase assay; type: functional; details: 10 µM
# [5] = target: T2, Arginase-2, mitochondrial (Homo sapiens) (UniProt P78540); experiment: in vitro enzyme assay to detect the production of urea directly proportional to the activity of Arginase II; type: functional; details: 33.3 µM; further: in the data most compounds retested in dose-response had high values
# T2 sequence (whole entry): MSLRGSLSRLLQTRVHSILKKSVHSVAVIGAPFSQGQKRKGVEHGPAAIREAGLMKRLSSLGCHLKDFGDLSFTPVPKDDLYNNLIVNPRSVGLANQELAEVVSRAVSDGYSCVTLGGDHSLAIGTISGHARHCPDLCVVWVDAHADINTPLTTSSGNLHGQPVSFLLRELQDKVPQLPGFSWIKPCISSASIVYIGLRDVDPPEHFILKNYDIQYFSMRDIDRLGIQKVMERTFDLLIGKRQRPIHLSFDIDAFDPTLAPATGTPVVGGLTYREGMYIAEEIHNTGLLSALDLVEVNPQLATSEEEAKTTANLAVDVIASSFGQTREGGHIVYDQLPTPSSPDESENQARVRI
# [6] = target: T3, Proteasome subunit beta (Trypanosoma cruzi) (UniProt O96673); experiment: Trypanosoma cruzi proteasome chymotrypsin-like activity (TcProtChymo) assay.; further: in the data most compounds retested in dose-response had high values; type: functional; details: 9.37 µM
# T3 sequence (whole entry): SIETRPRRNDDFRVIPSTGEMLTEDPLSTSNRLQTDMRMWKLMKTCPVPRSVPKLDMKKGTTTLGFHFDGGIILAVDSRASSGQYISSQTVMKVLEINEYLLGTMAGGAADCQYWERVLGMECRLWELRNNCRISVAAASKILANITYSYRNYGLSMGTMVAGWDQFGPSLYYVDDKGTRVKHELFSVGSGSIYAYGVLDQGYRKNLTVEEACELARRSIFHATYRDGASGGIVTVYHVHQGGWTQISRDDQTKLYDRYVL
# Homo sapiens = species on record: Homo sapiens; experiment: To identify inhibition of the IFN signalling (Jak-Stat) pathway via expression of an eGFP reporter gene under the control of an IFN-stimulated response element (ISRE) containing MxA promoter.; type: functional; details: 30 µM
# [7] = target: T4, Tyrosyl-tRNA synthetase, putative (Trypanosoma cruzi (strain CL Brener)) (UniProt Q4DSP6); experiment: Trypanosoma cruzi tyrosyl tRNA synthetase (TcYRS) _High Tyrosine SOP; type: functional; details: 30 µM; further: in the data most compounds retested in dose-response had high values
# T4 sequence (whole entry): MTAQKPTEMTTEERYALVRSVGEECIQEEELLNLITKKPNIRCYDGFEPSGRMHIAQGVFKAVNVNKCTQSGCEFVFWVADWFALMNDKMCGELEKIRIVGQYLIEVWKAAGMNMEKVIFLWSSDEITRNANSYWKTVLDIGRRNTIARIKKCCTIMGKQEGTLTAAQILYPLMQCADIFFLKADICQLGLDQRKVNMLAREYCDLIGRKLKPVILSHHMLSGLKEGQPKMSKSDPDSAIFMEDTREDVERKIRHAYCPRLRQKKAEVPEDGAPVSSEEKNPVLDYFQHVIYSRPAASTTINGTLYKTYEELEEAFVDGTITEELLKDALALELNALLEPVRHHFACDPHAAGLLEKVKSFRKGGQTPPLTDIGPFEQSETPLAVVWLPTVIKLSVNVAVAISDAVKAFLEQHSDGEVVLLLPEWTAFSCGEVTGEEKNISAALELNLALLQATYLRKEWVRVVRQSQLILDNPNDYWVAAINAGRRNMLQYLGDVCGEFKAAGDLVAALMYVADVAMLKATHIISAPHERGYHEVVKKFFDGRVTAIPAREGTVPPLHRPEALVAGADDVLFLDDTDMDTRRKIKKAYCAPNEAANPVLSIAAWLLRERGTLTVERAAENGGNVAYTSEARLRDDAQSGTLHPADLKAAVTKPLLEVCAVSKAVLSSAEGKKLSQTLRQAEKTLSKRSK
# [8] = target: T4, Tyrosyl-tRNA synthetase, putative (Trypanosoma cruzi (strain CL Brener)); experiment: Trypanosoma cruzi tyrosyl tRNA synthetase (TcYRS) SOP; type: functional; details: 30 µM
# [9] = target: Chromo domain-containing protein 1 (Saccharomyces cerevisiae (strain ATCC 204508 / S288c) (Baker's yeast)) (UniProt P32657); experiment: ScCHD-1 Enzyme Inhibition Assay; type: functional; details: 30 µM; further: in the data most compounds retested in dose-response had high values
# Sequence of Chromo domain-containing protein 1 (Saccharomyces cerevisiae (strain ATCC 204508 / S288c) (Baker's yeast)) (P32657 whole entry, the tested form may be a part): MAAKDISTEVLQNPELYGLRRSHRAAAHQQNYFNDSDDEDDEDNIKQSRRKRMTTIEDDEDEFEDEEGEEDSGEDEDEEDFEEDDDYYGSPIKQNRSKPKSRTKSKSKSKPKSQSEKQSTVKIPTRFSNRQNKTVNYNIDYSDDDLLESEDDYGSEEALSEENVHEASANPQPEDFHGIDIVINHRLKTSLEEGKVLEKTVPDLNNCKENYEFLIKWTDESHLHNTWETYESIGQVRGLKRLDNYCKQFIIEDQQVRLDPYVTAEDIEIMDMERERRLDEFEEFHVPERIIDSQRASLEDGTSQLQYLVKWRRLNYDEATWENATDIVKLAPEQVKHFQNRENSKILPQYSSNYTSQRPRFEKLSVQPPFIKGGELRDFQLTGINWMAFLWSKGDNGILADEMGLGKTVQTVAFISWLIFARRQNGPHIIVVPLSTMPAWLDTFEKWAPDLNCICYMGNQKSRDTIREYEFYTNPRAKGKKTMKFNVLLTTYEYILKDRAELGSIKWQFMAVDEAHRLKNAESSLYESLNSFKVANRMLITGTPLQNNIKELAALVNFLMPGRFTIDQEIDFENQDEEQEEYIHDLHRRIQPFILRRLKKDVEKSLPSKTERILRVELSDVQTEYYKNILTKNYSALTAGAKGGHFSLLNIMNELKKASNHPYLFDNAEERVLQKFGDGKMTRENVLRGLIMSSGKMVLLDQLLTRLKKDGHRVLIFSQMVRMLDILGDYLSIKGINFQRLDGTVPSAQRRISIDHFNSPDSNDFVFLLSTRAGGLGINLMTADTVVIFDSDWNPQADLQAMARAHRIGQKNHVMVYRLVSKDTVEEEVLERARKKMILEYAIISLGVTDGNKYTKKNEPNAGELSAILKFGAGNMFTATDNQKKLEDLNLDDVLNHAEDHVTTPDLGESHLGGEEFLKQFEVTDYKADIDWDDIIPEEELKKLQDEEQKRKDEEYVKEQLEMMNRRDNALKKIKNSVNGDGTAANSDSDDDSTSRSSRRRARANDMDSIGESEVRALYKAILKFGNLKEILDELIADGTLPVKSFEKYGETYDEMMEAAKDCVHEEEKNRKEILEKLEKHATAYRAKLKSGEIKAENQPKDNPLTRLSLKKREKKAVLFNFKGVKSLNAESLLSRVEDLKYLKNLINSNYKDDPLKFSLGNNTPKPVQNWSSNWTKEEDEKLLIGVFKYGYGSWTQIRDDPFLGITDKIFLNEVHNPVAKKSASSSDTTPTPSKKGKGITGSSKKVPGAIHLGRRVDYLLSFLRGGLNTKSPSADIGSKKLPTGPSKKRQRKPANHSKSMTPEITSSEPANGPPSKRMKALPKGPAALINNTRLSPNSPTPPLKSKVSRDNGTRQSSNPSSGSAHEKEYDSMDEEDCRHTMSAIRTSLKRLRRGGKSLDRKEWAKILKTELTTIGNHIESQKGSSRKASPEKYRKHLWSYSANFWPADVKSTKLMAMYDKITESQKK
# Sequence of Protein translocase subunit SecA (Escherichia coli (strain K12)) (P10408 whole entry): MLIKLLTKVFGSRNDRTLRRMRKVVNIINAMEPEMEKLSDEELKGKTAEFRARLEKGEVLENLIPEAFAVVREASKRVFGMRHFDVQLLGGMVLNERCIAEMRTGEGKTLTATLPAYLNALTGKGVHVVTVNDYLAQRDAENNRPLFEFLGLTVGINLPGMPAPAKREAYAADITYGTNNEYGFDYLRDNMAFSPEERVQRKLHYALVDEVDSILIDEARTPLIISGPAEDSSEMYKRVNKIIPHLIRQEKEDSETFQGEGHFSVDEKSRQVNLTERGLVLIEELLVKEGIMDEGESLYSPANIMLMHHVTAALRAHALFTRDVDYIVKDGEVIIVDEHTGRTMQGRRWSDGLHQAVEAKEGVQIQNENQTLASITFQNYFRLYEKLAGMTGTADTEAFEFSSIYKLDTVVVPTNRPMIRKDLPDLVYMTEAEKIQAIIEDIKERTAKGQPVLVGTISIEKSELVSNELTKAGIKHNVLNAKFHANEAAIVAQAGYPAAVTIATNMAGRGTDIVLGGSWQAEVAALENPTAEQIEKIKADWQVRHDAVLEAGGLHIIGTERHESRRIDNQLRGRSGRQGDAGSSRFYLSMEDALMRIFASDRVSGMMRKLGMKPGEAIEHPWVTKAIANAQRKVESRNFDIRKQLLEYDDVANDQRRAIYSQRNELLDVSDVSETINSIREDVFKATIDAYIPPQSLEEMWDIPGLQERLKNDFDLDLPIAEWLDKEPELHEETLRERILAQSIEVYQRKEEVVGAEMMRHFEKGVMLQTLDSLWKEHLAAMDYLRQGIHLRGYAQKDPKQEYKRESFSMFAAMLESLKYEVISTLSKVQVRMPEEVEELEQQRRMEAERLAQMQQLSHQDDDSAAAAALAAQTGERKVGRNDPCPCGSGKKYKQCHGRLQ
SMILES,Percent Effect [1] [%],Percent Effect [2] [%],Percent Effect [3] [%],Percent Effect [4] [%],Percent Effect (Trypanosoma cruzi) [%],Percent Effect [5] [%],Percent Effect [6] [%],Percent Effect (Homo sapiens) [%],Percent Effect [7] [%],Percent Effect [8] [%],Percent Effect [9] [%]
CNC(=O)c1ccc(OC2CCN(S(C)(=O)=O)CC2)c(Cl)c1,-2.46,4.17,-2.06,-2.97,0.68,2.65,14.7,24.7,6.32,10.3,-2.92
O=C(CCc1c[nH]cn1)N1CC[C@@H](c2ccc3ccccc3c2)[C@H](O)C1,-5.41,10.7,-4.75,24.9,5.16,8.85,9.77,15.3,7.1,13.6,106
CCc1ncc(CN(C)C(=O)Nc2cccnc2N2CCCC2)s1,-6.28,13.2,-27.9,8.15,7.38,1.8,10.4,-11.4,5.42,13.6,-1.2
CN(C)[C@@H]1CCN(c2ncccn2)[C@H]1Cc1ccncc1,-4.35,2.6,-0.281,0.217,5.01,1.38,2.5,-12.2,1.07,3.7,-1.65
CN(Cc1ccncc1)C(=O)Nc1cnn(CC2CCCO2)c1 (stereo not given),0.7,5.41,-6.68,-2.66,-3.67,0.952,20,17.6,-1.59,2.44,-5.74
Cc1nc(CN2C(=O)C[C@H]3[C@H]2CCN3C2CCOCC2)cs1,-2.26,11,-0.758,4.06,0.595,-2,8.3,-4.37,3.12,11.1,-3.21
CC(NCc1ccc(Cl)o1)c1nnc2n1CCCC2 (stereo not given),-1.28,13.5,2.81,2.02,0.195,11.2,15,24.2,6.93,18.3,1.09
O=C(c1cnc(C2CC2)s1)N1CCCCC1Cn1cccn1 (stereo not given),-2.96,1.27,4.54,-0.611,-1.13,-3.23,12.9,-2.91,2.08,7.59,-0.92
CCCc1nc(CN2CCN(CC(O)c3ccccc3)CC2)no1 (stereo not given),-2.75,11.4,-0.305,1.98,-1.54,4.09,8.23,7.59,5.21,-2.53,-26.1
COCCN1C[C@H]2CC[C@@]3(N=C(C)N(CC4CC4)C3=O)[C@H]2C1,-4.99,5.41,1.81,-4.12,-0.391,-0.417,8.71,7.83,6.93,8.54,1.06
Cc1noc(C(C)C)c1C(=O)NCc1cccc(N(C)C)c1,-7.07,18.2,-6.12,-1.43,-6.74,-2.49,8.28,33,4.85,9.76,-8
CN(Cc1cnn(C)c1)C(=O)NC1CCS(=O)(=O)C1 (stereo not given),0.0061,4.17,-12.4,-0.91,5.15,-0.442,20.5,6.03,4.21,7.69,-2.71
Cn1cnnc1C1CCCN(C(=O)NCc2ccc3c(c2)OCO3)C1 (stereo not given),-5.4,-10.4,-2.19,-7.32,3.43,-12.8,11.2,-5.11,9.52,23.5,-12.6
O=c1cc(CN2CCCC2)nc2n1CCCN(Cc1ccsc1)C2,-0.492,17.3,3.4,2.2,-1.57,-9.68,14.4,-8.49,4.23,7.69,-10.8
Cc1csc2nc3n(c(=O)c12)CCN(C(=O)c1ccncc1)CC3,-6.48,20.3,7.17,-3.24,1.78,-2.09,9.83,12.7,2.15,11.7,-13.5
Cc1cc(C)n(C2CCCN(C(=O)CCCNc3ncccn3)C2)n1 (stereo not given),-6.94,13.9,-2.21,-4.67,3.38,2.8,10.6,-0.293,4.17,20.2,-26.7
Cc1cnn(CC2CN(Cc3nnc(-c4occc4C)o3)CCO2)c1 (stereo not given),-3.52,10.8,142,-3.99,3.06,-0.924,-0.898,16,7.92,23.2,-5.94
Cc1cc(CNC(=O)N2CCN(c3nc(C)c(C)s3)CC2)no1,-9.13,18.9,-4.31,31.4,9.18,45,17.2,14,8.91,15.8,-4.46
Cc1noc([C@@H]2CC[C@@H]3[C@@H](CCN3S(=O)(=O)c3cccnc3)O2)n1,-1.26,5.41,9.76,-4.15,-3.12,1.67,9.89,3.62,6.93,13.4,3.12
COCCN1CCC2(CC1)CC(COC)N(c1ncccn1)C2 (stereo not given),-4.36,7.79,1.21,1.5,1.48,-19.3,7.99,-6.06,3.23,3.7,1.23
